Results filed as inconclusive are left out. Unmarked numbers belong to inactive results. Active and inactive are the calls of the source. Calls come from the whole dose curve; as a rule, active = well fitted cell-killing curve with a large enough effect in the repeat runs; inconclusive = weak or mixed curves, or effect the other way; inactive = no such curve, though single readings can be large or run the other way.
Assay: qHTS assay to identify small molecule antagonists of the progesterone receptor (PR) signaling pathway - cell viability counter screen (AID 1346798); note: nearly all actives have a fitted effect of over 50% in size
Details: PR-UAS-bla HEK293T viability, CellTiter-Glo luminescence, 16 h; series mostly up to 92.4 µM; activity change, negative = cytotoxicity: at the top concentration
Excerpt: National Center for Advancing Translational Sciences [NCATS]
NIH Chemical Genomics Center [NCGC]
U.S. Environmental Protection Agency [EPA]
National Institutes of Environmental Health Sciences [NIEHS]
National Toxicology Program [NTP]
U.S. Food and Drug Administration [FDA]
Progesterone receptor (PR), a nuclear hormone receptor, plays an important role in development, metabolic homeostasis and reproduction. It is activated by the steroid hormone progesterone. Endocrine disrupting chemicals (EDCs) and their interactions with steroid hormone receptors like PR causes disruption of normal endocrine function. To identify the compounds that inhibit PR signaling, a PR-UAS-bla GripTite cell line i.e. PR-UAS-bla HEK293T (Invitrogen, Carlsbad, CA, USA) containing a beta-lactamase reporter gene under the control of an UAS response element was used to screen Tox21 10K compound library. The cytotoxicity of the Tox21 compound library against the PR-bla cell line was tested in parallel by measuring the cell viability using CellTiter-Glo assay in the same wells.
Tox21 Assay Protocol Summary:
PR-UAS-bla HEK293T cells were dispensed at 3,000 cells/4 uL of assay medium containing 2% charcoal stripped FBS per well into black wall/clear-bottom 1536-well plates using a Multidrop Combi (ThermoFisher Scientific, Waltham, MA) dispenser. After the assay plates were incubated at a 37C and 5% CO2 for 4 hr, 23 nL of compounds dissolved in DMSO, positive controls or DMSO only was transferred to the assay plate by a Pintool station (Kalypsys, San Diego, CA), followed by addition of 1 uL of R5020 in assay medium using a Flying Reagent Dispenser (FRD, Aurora Discovery, San Diego, CA). The plates were incubated at 37C and 5% CO2 for 16 hr. Then 1 uL of LiveBLAzer B/G FRET substrate was added using a Flying Reagent Dispenser, the plates were incubated at room temperature for 2 hours, and fluorescence intensity was measured by an Envision plate reader (PerkinElmer, Shelton, CT). For cell viability readout that measures cytotoxicity, 4 uL/well of CellTiter-Glo reagent was added into the assay plates using a FRD. After 30 min incubation at room temperature, the luminescence intensity in the plates was measured using a ViewLux (PerkinElmer) plate reader.
% is set by controls: 0 for no effect and ±100 for the full control effect; potency is the fitted concentration of half-maximal effect.

| Compound | activity change, negative = cytotoxicity | Potency |
| --- | --- | --- |
| O=c1[nH]c(=O)c2[nH]c(=O)[nH]c2[nH]1 | -11.7% [at 8.39 µM] |  |
| CCCCOC(=O)[C@@H](C)Oc1ccc(Oc2ccc(C(F)(F)F)cn2)cc1 | 47.9% |  |
| CCC(O)C(C)(C)C (stereo not given) | -5.76% |  |
| O=C1CC[C@H](C(=O)N2CCCCC2)N1 | -3.4% [at 42.5 µM] |  |
| COC(/C=C(\C)CCC=C(C)C)OC | -6.48% |  |
| SCCSCCS | 0.497% |  |
| CC(=O)OC(C)c1ccccc1 (stereo not given) | -0.287% |  |
| C=CCOCC(O)CCl (stereo not given) | -0.276% |  |
| CCCCCCCC[Si](OCC)(OCC)OCC | 17.8% |  |
| CC1(N)CCC(C(C)(C)N)CC1 (stereo not given) | 24.7% |  |
| COC(OC)C(C)c1ccccc1 (stereo not given) | 8.94% |  |
| CC(=O)c1ccc(OCC(=O)N2CCCCC2)cc1 | 20% [at 42.5 µM] |  |
| C=CCCCCCCCCCCC | -5.87% [at 8.39 µM] |  |
| O=C(Oc1ccccc1C(=O)O)c1ccccc1O | -2.6% [at 42.5 µM] |  |
| C[N+](C)(C)CC(O)CCl (stereo not given) | 0.673% |  |
| Cc1oc(=O)oc1CN1CCN(c2cc3c(cc2F)c(=O)c(C(=O)O)c2n3C(C)S2)CC1 (stereo not given) | 2.04% [at 42.5 µM] |  |
| CC(C)(c1ccc(Oc2ccc3c(c2)C(=O)OC3=O)cc1)c1ccc(Oc2ccc3c(c2)C(=O)OC3=O)cc1 | 11% |  |
| CC(=O)N(CC(O)CO)c1c(I)c(C(=O)NCC(O)CO)c(I)c(C(=O)NCC(O)CO)c1I (stereo not given) | -1.08% [at 42.5 µM] |  |
| CCCCOC(=O)C(=O)OCCCC | 19.5% |  |
| CC(C)(C)NCCO |  | 30.6 µM (active) |

| Compound | activity change, negative = cytotoxicity | Potency |
| --- | --- | --- |
| c1ccccc1 | 1.95% |  |
| CCC(C)(C)C1CCC(=O)CC1 | 1.92% |  |
| CCN(Cc1cccc(S(=O)(=O)O)c1)c1ccccc1 | -9.03% |  |
| COc1cc2c(Nc3ccc(Br)cc3F)ncnc2cc1OCC1CCN(C)CC1 | -7.91% [at 42.5 µM] |  |
| O=S(=O)(O)c1cc(O)ccc1O | 0.263% |  |
| CCN(CCO)c1cccc(C)c1 | -16.4% |  |
| OCCCCCCCl | -1.65% |  |
| Cc1ccccc1C | -0.682% |  |
| CC1=NN(c2ccc(S(=O)(=O)O)cc2)C(=O)C1N=Nc1ccccc1 (stereo not given) | -6.84% |  |
| COc1cc(C=O)ccc1OC(=O)C(C)C | -0.0229% |  |
| FC(F)(F)/C(=N\OCC1OCCO1)c1ccc(Cl)cc1 | 17.9% |  |
| C[C@@H]1C[C@H]2[C@@H]3C[C@H](F)C4=CC(=O)C=C[C@]4(C)[C@@]3(F)[C@@H](O)C[C@]2(C)[C@@]1(O)C(=O)CO | 11.6% [at 42.5 µM] |  |
| CCOC(=O)C(=O)c1csc(NC=O)n1 | 2.83% [at 42.5 µM] |  |
| CC(C)COC(=O)COc1ccc(Cl)cc1Cl | 0.516% |  |
| CN(C)CCOCCN(C)CCO | -2.26% |  |
| CCS(=O)(=O)CCn1c([N+](=O)[O-])cnc1C | 15% [at 42.5 µM] |  |
| CC(C)c1ccccc1O | 0.256% |  |
| CCOC(=O)CC(CC(=O)OCC)(OC(C)=O)C(=O)OCC | -2.94% |  |
| NS(=O)(=O)c1cc2c(cc1Cl)NC(C(Cl)Cl)NS2(=O)=O (stereo not given) | -2.44% [at 42.5 µM] |  |
| O=C(/C=C/c1ccccc1)NCCO | -1.6% [at 42.5 µM] |  |

— PubChem BioAssay (Tox21)
